Experimental data from PubChem BioAssay (NCI).
Compounds without any hit were thinned out: in the full panel of roughly 83,000, 20% have a hit.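 Negative percent growth values reflect cell death: -40 means 40% of the cells present at the start died, and -100 means all died.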 The source made the active and inactive calls. The calls were made as follows: active = growth percent below 10; inactive = the rest.

Assays:
Assay in all cases: NCI-60 one-dose screen, 48 h (100 = growth as untreated, 0 = no growth, -100 = all killed)
Details in all cases: 10 µM
[1] = test system: NCI-H23 lung
[2] = test system: NCI-H226 lung
[3] = test system: HOP-62 NSCLC
[4] = test system: NCI-H460 lung
[5] = test system: HOP-92 NSCLC
[6] = test system: NCI-H522 lung
[7] = test system: A549/ATCC NSCLC
[8] = test system: 786-0 renal
[9] = test system: COLO 205 colon

CCc1c(C(=O)NCc2c(O)ccc3cccc(O)c23)[nH]c(C)c1C(C)=O
growth [1]: 23.4% (inactive)
growth [2]: 52.7% (inactive)
growth [3]: 59% (inactive)
growth [4]: 43.4% (inactive)
growth [5]: 32.8% (inactive)
growth [6]: 11.4% (inactive)
growth [7]: 27.3% (inactive)
growth [8]: 60.9% (inactive)
growth [9]: 69.5% (inactive)

C(=C\c1nc2ccccc2s1)/c1ccc(N2CCOCC2)s1
growth [1]: 78% (inactive)
growth [2]: 89.4% (inactive)
growth [3]: 118% (inactive)
growth [4]: 80.7% (inactive)
growth [5]: 93% (inactive)
growth [6]: 64.2% (inactive)
growth [7]: 83.3% (inactive)
growth [8]: 82.5% (inactive)
growth [9]: 94.8% (inactive)

CNC(=O)c1cc(Oc2ccc(NC(=O)Nc3ccc(Cl)c(C(C)(C)C)c3)c(F)c2)ccn1
growth [1]: 19.7% (inactive)
growth [2]: 36.2% (inactive)
growth [3]: 64.4% (inactive)
growth [4]: 48.8% (inactive)
growth [5]: 75.9% (inactive)
growth [6]: 28.7% (inactive)
growth [7]: 37.4% (inactive)
growth [8]: 79% (inactive)

CCN(CC)CCCOC(=O)Nc1ccccc1Cl
growth [1]: 108% (inactive)
growth [2]: 108% (inactive)
growth [3]: 112% (inactive)
growth [4]: 115% (inactive)
growth [5]: 94.9% (inactive)
growth [6]: 102% (inactive)
growth [7]: 107% (inactive)
growth [8]: 98.9% (inactive)
growth [9]: 118% (inactive)

Fc1ccc(Nc2ccnc(N3CCN(c4ccnc5cc(Cl)ccc45)CC3)n2)cc1
growth [1]: 44.5% (inactive)
growth [2]: 54% (inactive)
growth [3]: 62.8% (inactive)
growth [4]: 38% (inactive)
growth [5]: -7.36% (active)
growth [6]: 43.4% (inactive)
growth [7]: 25% (inactive)
growth [8]: 37.1% (inactive)
growth [9]: 34.7% (inactive)

COCCNCC(O)Cn1c2ccc(Cl)cc2c2cc(Cl)ccc21 (stereo unspecified)
growth [1]: -36.8% (active)
growth [2]: 43.1% (inactive)
growth [3]: 17% (inactive)
growth [4]: 5.55% (active)
growth [5]: 135% (inactive)
growth [6]: -62.8% (active)
growth [7]: -10.2% (active)
growth [8]: 21.9% (inactive)
growth [9]: -67.9% (active)

Cc1ccc(NS(=O)(=O)c2ccccc2)c(NS(=O)(=O)c2ccccc2)c1
growth [1]: 87.1% (inactive)
growth [2]: 105% (inactive)
growth [3]: 86.5% (inactive)
growth [4]: 102% (inactive)
growth [5]: 93.5% (inactive)
growth [6]: 102% (inactive)
growth [7]: 103% (inactive)
growth [8]: 108% (inactive)
growth [9]: 97.5% (inactive)

O=C(Nc1cccc([N+](=O)[O-])c1)NN1CCCCCC1
growth [1]: 105% (inactive)
growth [2]: 95.7% (inactive)
growth [3]: 111% (inactive)
growth [4]: 91.2% (inactive)
growth [5]: 80.8% (inactive)
growth [6]: 90% (inactive)
growth [7]: 87% (inactive)
growth [8]: 96.3% (inactive)
growth [9]: 104% (inactive)

COc1ccc(CSc2nc3cc(OC)c(OC)cc3c(=O)n2-c2ccc(OC)cc2OC)cc1
growth [1]: 78.3% (inactive)
growth [2]: 78.4% (inactive)
growth [3]: 101% (inactive)
growth [4]: 90.6% (inactive)
growth [5]: 75.5% (inactive)
growth [6]: 68.6% (inactive)
growth [7]: 80.8% (inactive)
growth [8]: 95.7% (inactive)
growth [9]: 101% (inactive)

CCOCC[P+](c1ccccc1)(c1ccccc1)c1ccccc1
growth [1]: 36% (inactive)
growth [2]: 80% (inactive)
growth [3]: 50.3% (inactive)
growth [4]: 58.7% (inactive)
growth [5]: -6.22% (active)
growth [6]: 26.2% (inactive)
growth [7]: 45.3% (inactive)
growth [8]: 72.5% (inactive)
growth [9]: 44.5% (inactive)

NCCNc1ccc2cc(-c3nc4ccccc4[nH]3)c(=O)oc2c1
growth [1]: 90.7% (inactive)
growth [2]: 87.4% (inactive)
growth [3]: 94.7% (inactive)
growth [4]: 98.9% (inactive)
growth [5]: 82.7% (inactive)
growth [6]: 97.3% (inactive)
growth [7]: 102% (inactive)
growth [8]: 106% (inactive)
growth [9]: 104% (inactive)

COc1c(C)c(C)c(OC)c2c1[nH]c(=O)c1c3cccnc3cn21
growth [1]: 103% (inactive)
growth [2]: 99% (inactive)
growth [3]: 92.6% (inactive)
growth [4]: 104% (inactive)
growth [5]: 102% (inactive)
growth [6]: 98.4% (inactive)
growth [7]: 114% (inactive)
growth [8]: 114% (inactive)
growth [9]: 118% (inactive)

COc1cccc2c1O/C(=C\c1ncc([N+](=O)[O-])n1C)C2=O
growth [1]: -20.4% (active)
growth [2]: -16.4% (active)
growth [3]: -28.5% (active)
growth [4]: -34.1% (active)
growth [5]: -36.8% (active)
growth [6]: -56.8% (active)
growth [7]: -23.8% (active)
growth [8]: -28.7% (active)
growth [9]: -57.8% (active)

CCOc1ccc2c(c1)CC[C@@H]1[C@@H]2CC[C@]2(C)[C@@H](O)[C@@H](O)C[C@@H]12
growth [1]: 106% (inactive)
growth [2]: 85.7% (inactive)
growth [3]: 114% (inactive)
growth [4]: 100% (inactive)
growth [5]: 122% (inactive)
growth [6]: 119% (inactive)
growth [7]: 80.3% (inactive)
growth [8]: 101% (inactive)
growth [9]: 112% (inactive)

CCCCNC(=O)Oc1ccc(/C(=C(\C)c2ccc(OC)cc2)c2ccc(OCCN3CCCCC3)cc2)cc1
growth [1]: 68.4% (inactive)
growth [2]: 96.5% (inactive)
growth [3]: 69.1% (inactive)
growth [4]: 34.6% (inactive)
growth [5]: 47.2% (inactive)
growth [6]: 74% (inactive)
growth [7]: 47.5% (inactive)
growth [8]: 17.1% (inactive)
growth [9]: -7.56% (active)

CCOc1nc(-c2ccccc2)cc2c(O)c(C(=O)NC(C)C)[nH]c(=O)c12
growth [1]: 97% (inactive)
growth [2]: 105% (inactive)
growth [3]: 99.7% (inactive)
growth [4]: 105% (inactive)
growth [5]: 58.2% (inactive)
growth [6]: 88.3% (inactive)
growth [7]: 104% (inactive)
growth [8]: 112% (inactive)
growth [9]: 118% (inactive)

COc1ccccc1NC1=C(N2CCCCC2)C(=O)c2ccccc2C1=O
growth [1]: 98.7% (inactive)
growth [2]: 84.5% (inactive)
growth [3]: 98.8% (inactive)
growth [5]: 57.9% (inactive)
growth [6]: 82.5% (inactive)
growth [7]: 74.4% (inactive)
growth [8]: 87.5% (inactive)
growth [9]: 92.3% (inactive)
